Some test systems named below: NCI-H23 lung; NCI-H226 lung; NCI-H322M lung; HOP-62 NSCLC; NCI-H460 lung; HOP-92 NSCLC; NCI-H522 lung; A549/ATCC NSCLC; 786-0 renal; COLO 205 colon; DU-145 prostate; K-562 leukemia; MALME-3M melanoma; MDA-MB-231 breast; RXF 393 renal; SF-268 CNS; SF-295 CNS; SF-539 CNS; UACC-257 melanoma; M14 melanoma.
Common to all, as to assay: NCI-60 one-dose screen, 48 h (100 = growth as untreated, 0 = no growth, -100 = all killed)
Common to all, as to conditions: 10 µM unless noted

The structures appear in SMILES notation. The panel holds about 83,000 compounds, 20% with a hit somewhere; the sample as a whole holds those more often.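 Cell lines were cultured in 96-well plates, exposed to a single compound concentration, and assessed for percent growth 48 hours later.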 A number with no mark means an inactive call. The source made the active and inactive calls. Rule for the calls: active = growth percent below 10; inactive = the rest.

Our source for the growth values is PubChem BioAssay (NCI).

`COc1ccc(C2=NN(C(=O)c3cc(OC)c(OC)c(OC)c3)C(c3ccc(N(C)C)cc3)C2)cc1` (stereo not given): the growth in the experiment with NCI-H23 lung is 26.4%; in the experiment with NCI-H226 lung it was 20.6%; in the experiment on NCI-H322M lung, 48.3%; in the experiment with HOP-62 NSCLC, 54.5%; in the experiment with NCI-H460 lung, 3.74% (active); with HOP-92 NSCLC, 21.6%. Moreover, the growth with NCI-H522 lung was -32.4% (active); in the experiment with A549/ATCC NSCLC, 30%; in the experiment with 786-0 renal, 13.6%; with COLO 205 colon, 5.9% (active); with DU-145 prostate it was 10.7%; in the experiment on K-562 leukemia, 44.2%. In addition, the growth is 84% with MALME-3M melanoma; 9.57% (active) with MDA-MB-231 breast; -18.5% (active) in the experiment on RXF 393 renal; 46.6% in the experiment on SF-268 CNS; 1.04% (active) in the experiment on SF-295 CNS; -37% (active) in the experiment on SF-539 CNS. Besides, the values for the growth in the experiment on UACC-257 melanoma and in the experiment on M14 melanoma were 62.6% and 2.04% (active), respectively.

With `CC1(C)CC[C@]2(C(=O)N3CCOCC3)CC[C@]3(C)C(=CC[C@@H]4[C@@]5(C)C/C(=C/c6ccncc6)C(=O)C(C)(C)[C@@H]5CC[C@]43C)[C@@H]2C1`, the growth is 19.5% with NCI-H23 lung; -20.4% (active) in the experiment on NCI-H226 lung; 40.9% with NCI-H322M lung; 19.8% in the experiment on HOP-62 NSCLC; -21.8% (active) in the experiment on NCI-H460 lung; -6.7% (active) in the experiment on HOP-92 NSCLC. The growth was -1.2% (active) in the experiment on NCI-H522 lung; 15.2% in the experiment on A549/ATCC NSCLC; 26.2% in the experiment with 786-0 renal; -21.1% (active) in the experiment on COLO 205 colon; 21.7% with DU-145 prostate; 6.99% (active) in the experiment with K-562 leukemia. The growth in the experiment on MALME-3M melanoma is -19.7% (active); with MDA-MB-231 breast it was 33.9%; with RXF 393 renal, -36.8% (active); in the experiment on SF-268 CNS it was 48.6%; in the experiment with SF-295 CNS, 25.4%; in the experiment with SF-539 CNS, -7.46% (active). Also, the growth was 14.8% in the experiment on UACC-257 melanoma and -8.66% (active) in the experiment on M14 melanoma.

In the case of `Cc1ccccc1OCC(O)COc1ccccc1C`, the growth with NCI-H23 lung is 404%; in the experiment with NCI-H226 lung, 97.9%; in the experiment with NCI-H322M lung it was 95.4%; with HOP-62 NSCLC it was 96.2%; with NCI-H460 lung it was 96.8%; with HOP-92 NSCLC, 93.9%. Also, the growth in the experiment with NCI-H522 lung was 77%; in the experiment on A549/ATCC NSCLC, 84.2%; in the experiment with 786-0 renal, 100%; with COLO 205 colon it was 98.2%; in the experiment on DU-145 prostate, 120%; with K-562 leukemia, 114%. In addition, the growth in the experiment on MALME-3M melanoma is 88.5%; with MDA-MB-231 breast, 103%; in the experiment on RXF 393 renal, 80.5%; in the experiment with SF-268 CNS, 99.4%; in the experiment on SF-295 CNS, 98.5%; with SF-539 CNS, 95.9%. Moreover, the growth was 89.2% in the experiment with UACC-257 melanoma and 98.5% with M14 melanoma.

With `Cc1cc2nc(-c3c(-c4ccc(F)cc4)nc4sccn34)[nH]c2cc1C`, the growth in the experiment on NCI-H23 lung was 94%; with NCI-H226 lung, 97.5%; with NCI-H322M lung it was 99.7%; in the experiment on HOP-62 NSCLC, 108%; with NCI-H460 lung, 106%; with HOP-92 NSCLC it was 86.1%. Further, the growth in the experiment on NCI-H522 lung is 85%; in the experiment on A549/ATCC NSCLC, 95.6%; in the experiment on 786-0 renal, 86.3%; in the experiment on COLO 205 colon, 105%; with DU-145 prostate, 94.3%; in the experiment on K-562 leukemia it was 94.1%. The growth in the experiment on MALME-3M melanoma was 106%; in the experiment with MDA-MB-231 breast it was 102%; in the experiment with RXF 393 renal, 93.2%; in the experiment with SF-268 CNS it was 90.8%; in the experiment on SF-295 CNS it was 92.5%; in the experiment on SF-539 CNS, 98.2%. Besides, the growth in the experiment on UACC-257 melanoma is 109%; in the experiment on M14 melanoma it was 99.5%.

For the molecule `COCC[C@H]1CCC/C=C/[C@@H]2C[C@H](O)C[C@H]2[C@H](O)/C=C/C(=O)O1`, the growth was 6.07% (active) in the experiment with NCI-H23 lung; -40.4% (active) in the experiment with NCI-H226 lung; 29.7% in the experiment on NCI-H322M lung; 31.5% in the experiment on HOP-62 NSCLC; 15.1% in the experiment with NCI-H460 lung; -8.55% (active) in the experiment on HOP-92 NSCLC. Also, the growth was -28.6% (active) in the experiment with NCI-H522 lung; 13.6% in the experiment with A549/ATCC NSCLC; -45.9% (active) in the experiment with 786-0 renal; -64.4% (active) in the experiment on COLO 205 colon; 6.25% (active) in the experiment with DU-145 prostate; 10.4% in the experiment with K-562 leukemia. In addition, the growth in the experiment on MALME-3M melanoma was -24.4% (active); in the experiment on MDA-MB-231 breast it was -85.5% (active); in the experiment on RXF 393 renal, -4.97% (active); in the experiment on SF-268 CNS, 12.6%; in the experiment with SF-295 CNS, -2.69% (active); with SF-539 CNS it was 28.3%. Further, the growth with UACC-257 melanoma is 16.7%; in the experiment on M14 melanoma, 9.75% (active).

`CCN(CC)CCCC(C)Nc1ccc2cc(OC)ccc2n1` (stereo not given): the growth in the experiment with NCI-H23 lung is 107%; with NCI-H226 lung, 107%; with NCI-H322M lung, 94.7%; in the experiment with HOP-62 NSCLC, 91.4%; with NCI-H460 lung, 108%; with HOP-92 NSCLC, 91.5%. Further, the growth in the experiment on NCI-H522 lung was 99.1%; in the experiment with A549/ATCC NSCLC, 85.4%; in the experiment on 786-0 renal it was 98.9%; in the experiment with COLO 205 colon, 107%; in the experiment on DU-145 prostate, 99.9%; with K-562 leukemia, 131%. The growth was 114% in the experiment with MALME-3M melanoma; 104% with MDA-MB-231 breast; 112% with RXF 393 renal; 91.2% in the experiment with SF-268 CNS; 97.4% in the experiment on SF-295 CNS; 100% in the experiment on SF-539 CNS. The values for the growth in the experiment with UACC-257 melanoma and in the experiment on M14 melanoma were 94.7% and 99.3%, respectively.

Regarding `O=C1C(Cl)=C(NCCN2CCOCC2)C(=O)c2ncccc21`, the growth in the experiment on NCI-H23 lung is -41.8% (active); in the experiment on NCI-H226 lung, -37.8% (active); in the experiment on NCI-H322M lung it was 1.09% (active); in the experiment with HOP-62 NSCLC it was -63% (active); in the experiment on NCI-H460 lung, 0.786% (active); in the experiment with HOP-92 NSCLC, 72.6%. Moreover, the growth in the experiment with NCI-H522 lung was -74% (active); in the experiment with A549/ATCC NSCLC, -54.3% (active); with 786-0 renal, 18.1%; in the experiment with COLO 205 colon, -75.2% (active); with DU-145 prostate it was -88.5% (active); in the experiment on K-562 leukemia it was -33.5% (active). Also, the growth in the experiment with MALME-3M melanoma is -79.3% (active); in the experiment with MDA-MB-231 breast, 18.6%; in the experiment with RXF 393 renal it was -27.5% (active); with SF-268 CNS, 11%; in the experiment on SF-295 CNS, -40.5% (active); with SF-539 CNS, -85.8% (active). In addition, the growth is -92.8% (active) in the experiment on UACC-257 melanoma and -85.9% (active) with M14 melanoma.
